In PubChem BioAssay:
The source made the active and inactive calls. Unless noted, the rule behind the calls is not given here.

Columns and labels:
[1] = liver-stage malaria parasite load reduction – cell-based, known kinase inhibitor set, luminescence, hepatoma host viability (AID 624392); conditions: Plasmodium liver stage in hepatoma cells, luciferase luminescence, concentration not given here; liver cell % of control: measured here: host liver cell viability; parasite % of control: stronger effect = lower value;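 note: infected cells incubated roughly two days before readout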
[2] = altered dexamethasone sensitivity, NF-kB reporter, cell-based, luciferase, IL-1B stimulus (AID 624486); conditions: IL-1B + dexamethasone, luminescence; percent of negative control (+Dex): actives lie on both sides, concentration not given here; z-score: measured here: IL-1B alone, no Dex;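 for percent of negative control (+Dex): 100% = mean signal of vehicle control wells on the plate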
[3] = C. elegans survival during P. aeruginosa infection – whole organism (AID 651566);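 note: tested at 14 µM; sign flipped so higher z means a lower ratio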; conditions: C. elegans killed by P. aeruginosa, survival ratio
[4] = pro-inflammatory signaling induction in mouse macrophages – cell-based, murine, luminescence (AID 652131); conditions: murine macrophage pro-inflammatory reporter, stronger effect = higher value
[5] = target: Cellular tumor antigen p53 (Homo sapiens) (UniProt P04637); test: GFP-p53 level modulators in HPV16+ cells – imaging, known kinase inhibitor set, EGFP/DsRed ratio (AID 1053116); conditions: GFP-p53 stability, stronger effect = higher value; EGFP object count: measured here: GFP-p53 positive objects count;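 note: cells exposed to compounds for 24 h at 37 °C before reading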
Chain of Cellular tumor antigen p53 (Homo sapiens) (P04637 whole entry, looked up): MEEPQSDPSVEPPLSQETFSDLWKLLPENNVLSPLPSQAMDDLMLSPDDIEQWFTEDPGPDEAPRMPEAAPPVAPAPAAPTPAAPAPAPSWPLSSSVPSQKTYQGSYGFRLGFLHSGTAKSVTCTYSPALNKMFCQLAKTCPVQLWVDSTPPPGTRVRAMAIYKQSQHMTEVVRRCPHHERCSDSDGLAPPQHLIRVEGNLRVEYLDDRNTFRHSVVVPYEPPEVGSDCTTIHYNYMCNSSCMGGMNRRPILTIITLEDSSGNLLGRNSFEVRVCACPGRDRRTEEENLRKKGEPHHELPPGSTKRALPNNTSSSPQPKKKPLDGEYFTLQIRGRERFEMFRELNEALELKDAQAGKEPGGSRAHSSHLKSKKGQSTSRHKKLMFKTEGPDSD

[6] = inducers of IRF3 signaling, differentiated THP-1 – cell-based, PMA-stimulated THP-1, luminescence (AID 1053176); conditions: PMA-differentiated THP-1, IRF3 reporter luminescence; stronger effect = higher value
[7] = MELAS cybrid and Rieske KO viability enhancers – cell-based, MELAS cybrids, Rieske KO mouse fibroblasts, CellTiter-Glo, primary screen (AID 1508586;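 active = mean z-score across replicates of 1.96 or higher in either the MELAS or the Rieske mutant cell line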;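 note: z relative to plate mean and SD of compound and empty wells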); conditions: low glucose
[8] = MELAS cybrid survival, CellTiter-Glo 48 h, stronger effect = higher value
[9] = Rieske KO mouse fibroblast survival, CellTiter-Glo 72 h

Row | SMILES | liver cell % of control [1] | parasite % of control [1] | percent of negative control (+Dex) [2] | z-score [2] | z-score [3] | z-score [4] | EGFP object count [5] | EGFP/DsRed ratio [5] | fraction signal [6] | z-score [7, 8] | z-score [7, 9]
1 | COc1cc(Nc2nccc(-c3cnn4ncccc34)n2)cc(OC)c1 | 132% | 14.2% (inactive) | 29% (active) | -7.79 | 0.5 (inactive) | -1.96 (inactive) | 2.5 | 0.0482 (inactive) | -0.004 (inactive) | 1.1 (inactive) | 0.69
2 | COc1cc(C)c(NC(=O)CN(C)C)cc1Nc1nc(Nc2cccc(F)c2C(N)=O)c2cc[nH]c2n1 | 63% | 550% (inactive) | 93% (inactive) | -0.195 | -0.165 (inactive) | 5.12 (inactive) | 21 | 0.493 (inactive) | -0.0105 (inactive) | 1.87 (inactive) | -0.0279
3 | Oc1[nH]c2ccccc2c1C=Nc1ccc(-n2cncn2)cc1 | 80.6% | 240% (inactive) | 142% (active) | 4.13 | -0.065 (inactive) | 3.17 (inactive) | 8.5 | 0.377 (inactive) | -0.0045 (inactive) | 0.931 (inactive) | -0.448
4 | NC(=O)c1cccc(Nc2nccc(Nc3cccc(F)c3)n2)c1 | 116% | 398% (inactive) | 208% (active) | 8.4 | 1.67 (inactive) | 0.244 (inactive) | 2 | 0.0178 (inactive) | 0.002 (inactive) | -0.778 (inactive) | -0.359
5 | CC(Cn1ncnn1)Nc1ncc2cc(Oc3ccc(F)cc3F)c(=O)n(C)c2n1 (stereo not given) | 111% | 71.1% (inactive) | 101% (inactive) | 0.455 | – | – | 1.5 | 0.0437 (inactive) | -0.003 (inactive) | – | –
6 | Cn1cc(C2=C(Sc3ccccc3)C(=O)NC2=O)c2ccccc21 | 92.3% | 50.7% (inactive) | 99.5% (inactive) | 0.02 | – | – | 2.5 | 0.0664 (inactive) | 0.008 (inactive) | – | –
7 | Cc1cc(C)c2c(n1)sc1c(N)ncnc12 | 173% | 24.3% (inactive) | 68.5% (active) | -2.76 | – | – | 2.5 | 0.0145 (inactive) | 0.0035 (inactive) | – | –
8 | CC(=O)N1CCC(Nc2ncc3cc(Oc4ccc(F)cc4F)c(=O)n(C)c3n2)CC1 | 113% | 81.4% (inactive) | 102% (inactive) | 0.13 | – | – | 2 | 0.0142 (inactive) | -0.005 (inactive) | – | –
9 | Cn1c(=O)c(Oc2ccccc2)cc2cnc(NC3CCOCC3)nc21 | 106% | 60.6% (inactive) | 105% (inactive) | 1.03 | – | – | 3.5 | 0.0479 (inactive) | -0.005 (inactive) | – | –
10 | Nc1c(C(=O)c2cccc(OCC(O)CO)c2)cnn1-c1ccc(F)cc1 (stereo not given) | 125% | 58.2% (inactive) | 110% (inactive) | 1.27 | – | – | 1.5 | 0.00398 (inactive) | -0.0115 (inactive) | – | –
11 | Cn1cc(C2=C(c3cccc(Cl)c3)C(=O)NC2=O)c2ccccc21 | 109% | 69.6% (inactive) | 106% (inactive) | 0.59 | – | – | 5 | 0.137 (inactive) | 0.0035 (inactive) | – | –
12 | Fc1ccc(-c2c(-c3ccncc3)[nH]c3cccnc23)cc1 | 141% | 1.58% (active) | 95% (inactive) | 0.075 | – | – | 6 | 0.15 (inactive) | -0.0095 (inactive) | – | –
13 | CCn1c(-c2nonc2N)nc2c(C#CC(C)(C)O)ncc(OC3CCNCC3)c21 | 78% | 13.9% (active) | 89% (inactive) | -0.435 | 0.17 (inactive) | 3.47 (inactive) | 10.5 | 0.266 (inactive) | 0.001 (inactive) | -0.105 (inactive) | -0.284
14 | CC(=O)NC(Cc1ccc(OP(=O)(O)O)cc1)C(=O)NC1CCC(=O)N2CCCC(C(=O)NCc3ccc(O)cc3)N2C1=O (stereo not given) | 107% | 44.4% (inactive) | 94.5% (inactive) | 0.215 | – | – | 6 | 0.202 (inactive) | -0.007 (inactive) | – | –
15 | COc1cccc2c1c(C1=C(c3cn(C)c4ccccc34)C(=O)NC1=O)cn2C | 85.8% | 34.6% (inactive) | 103% (inactive) | 0.84 | – | – | 12.5 | 0.282 (inactive) | -0.0155 (inactive) | – | –
